Counter-ions that a name gives are not always drawn. A number with no mark means an inactive call.
Experiments:
[1] = test system: Plasmodium falciparum NF54/iGP1_RE9H ulg8 stage V gametocytes; experiment: gametocyte viability (luciferase signal relative to DMSO control) (% of DMSO control); higher = less gametocytocidal activity, active = 50 or less; details: exposure time: 72 h
Procedure: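 Synchronous P. falciparum NF54/iGP1_RE9H ulg8 mature stage V gametocytes (day 12) were exposed to Cayman Epigenetics Screening Library compounds at 10 µM or 1 µM for 72 h at 37 °C. Viability was read as RE9H luciferase bioluminescence, normalised to DMSO plate controls (100%); 50 µM methylene blue was the positive control.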

[2] = test system: Plasmodium falciparum NF54/iGP1_RE9H ulg8 stage V gametocytes; experiment: gametocyte viability (luciferase signal relative to DMSO control) (% of DMSO control); higher = less gametocytocidal activity, active = 50 or less; details: exposure time: 72 h; remark: listed apart in the source
How it was run: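 NF54/iGP1_RE9Hulg8 stage V gametocytes (day 12; ~2.5% gametocytemia, 3% hematocrit) in medium with 0.5% Albumax II were added to 96-well plates of nanolitre-spotted compounds (10 mM DMSO stocks), giving 10 µM or 1 µM, one well each. Plates were incubated 72 h at 37 °C. Then 90 µl was mixed with 10 µl D-luciferin (30 mg/ml) and luminescence was read on an IVIS Lumina II. Viability is relative to the mean of plate DMSO vehicle controls.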

Row | Structure (SMILES) | gametocyte viability ([1]; concentration: 1 µM) | gametocyte viability ([1]; concentration: 10 µM) | gametocyte viability ([2]; concentration: 1 µM) | gametocyte viability ([2]; concentration: 10 µM)
1 | O=c1[nH]c(=S)[nH]c(-c2ccccc2)c1Cc1c(O)ccc2ccccc12 [SIRT1/2 Inhibitor IV] | 84.7 | 87.5 |  | 
2 | Nc1ccccc1NC(=O)c1ccc(CNC(=O)OCc2cccnc2)cc1 | 83.8 | 88 |  | 
3 | C#Cc1cccc(Nc2ncnc3cc(OC)c(OCCCCCCC(=O)NO)cc23)c1 | 58.7 | 56.7 |  | 
4 | O=c1oc2c(O)c(O)cc3c(=O)oc4c(O)c(O)cc1c4c23 [Ellagic Acid] | 101 | 95.3 |  | 
5 | Cc1ccc(-n2sc3ccccc3c2=O)cc1 | 90.8 | 59.8 |  | 
6 | Cc1ccc(NC2=CC(=O)c3sc(C)nc3C2=O)cc1 [Ryuvidine] | 59.2 | 19.2 (active) |  | 
7 | O=C(CCCCCCC(=O)Nc1ccccc1)NO | 86.4 | 56.2 |  | 
8 | CC[C@@H]1C(=O)N(C)c2cnc(Nc3ccc(C(=O)NC4CCN(C)CC4)cc3OC)nc2N1C1CCCC1 | 78.1 | 16.6 (active) |  | 
9 | COc1cc2/c(=N/c3ccc(Br)cc3F)nc[nH]c2cc1OCC1CCN(C)CC1 [Vandetanib (Zactima)] |  |  | 88.8 | 108
10 | COc1cc2c(Nc3ccc(NC(=O)c4ccccc4)cc3)ncnc2cc1OCCCN1CCOCC1 |  |  | 92.3 | 92.5
11 | O=C(O)c1ccc(Nc2ncc3c(n2)-c2ccc(Cl)cc2C(c2c(F)cccc2F)=NC3)cc1 |  |  | 102 | 103
12 | O=C(NOCC1CC1)c1ccc(F)c(F)c1Nc1ccc(I)cc1Cl |  |  | 93.2 | 98.6
13 | CC(=O)Nc1nc(C)c(-c2ccc(Cl)c(S(=O)(=O)NCCO)c2)s1 |  |  | 81.5 | 13.6 (active)
14 | Cc1ccc(NC(=O)c2cccc(N(C)C)c2)cc1NC(=O)c1ccc(O)cc1 |  |  | 95.9 | 95.6
15 | Cc1[nH]c(/C=C2\C(=O)Nc3ccccc32)c(C)c1CCC(=O)O |  |  | 96.9 | 105
16 | Cn1cc(C2=C(c3cn(CCCSC(=N)N)c4ccccc34)C(=O)NC2=O)c2ccccc21 [Ro 31-8220 mesylate] |  |  | 123 | 78.9
17 | Oc1cc(O)cc(/C=C/c2ccc(O)c(O)c2)c1 [Piceatannol] |  |  | 70.4 | 38.4 (active)
18 | Cc1cc2ncc(-c3ccccc3)nc2cc1C |  |  | 91.2 | 70.6
19 | Cc1cc(Nc2cc(CN3CCOCC3)c3nc(C)c(Cc4ccc(Cl)cc4F)n3n2)n[nH]1 |  |  | 95.6 | 97.8
20 | Nc1nc(Nc2ccc(S(N)(=O)=O)cc2)nn1C(=O)c1c(F)cccc1F |  |  | 101 | 85.9
21 | CN(C)C/C=C/C(=O)Nc1cc2c(Nc3ccc(F)c(Cl)c3)ncnc2cc1O[C@H]1CCOC1 [Afatinib (BIBW2992)] |  |  | 92 | 93.5
22 | C=CC(=O)Nc1cc2c(Nc3ccc(F)c(Cl)c3)ncnc2cc1OCCCN1CCOCC1 [CI-1033 (Canertinib)] |  |  | 97.8 | 100
23 | CNC(=O)Nc1ccc(-c2nc(N3CC4CCC(C3)O4)c3cnn(C4CCC5(CC4)OCCO5)c3n2)cc1 |  |  | 103 | 108
24 | CC(C)(C)n1nc(-c2ccc(Cl)cc2)c2c(N)ncnc21 |  |  | 97 | 99.4
25 | CNC(=O)c1ccccc1Sc1ccc2c(/C=C/c3ccccn3)n[nH]c2c1 [Axitinib] |  |  | 103 | 98.8
26 | CC1(COc2ccc3c(c2)ncn3-c2ccc3cccc(N4CCC(N)CC4)c3n2)COC1 |  |  | 125 | 112
27 | CC[C@H](Nc1ncnc2[nH]cnc12)c1nc2cccc(F)c2c(=O)n1-c1ccccc1 |  |  | 95.1 | 95.9
28 | Cc1nc(Nc2ncc(C(=O)Nc3c(C)cccc3Cl)s2)cc(N2CCN(CCO)CC2)n1 |  |  | 95.3 | 87.3
29 | COc1ccc(-c2cc3c(C)nc(N)nc3n([C@H]3CC[C@H](OCCO)CC3)c2=O)cn1 |  |  | 95.3 | 84.2
30 | COc1cc2ncnc(Nc3ccc(F)c(Cl)c3)c2cc1OCCCN1CCOCC1 [Gefitinib (Iressa)] |  |  | 95.3 | 92.8
